This passage reports growth results from PubChem BioAssay (NCI).

Structures are written as SMILES. The panel holds about 83,000 compounds, 20% with a hit somewhere; the sample as a whole holds those more often.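 In brief: 96-well plates, 48 h treatment, single concentration, percent growth endpoint.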 Unmarked numbers belong to inactive results. The source made the active and inactive calls. Rule for the calls: active = growth percent below 10; inactive = the rest.

The subject of this assay is HL-60(TB) leukemia. The experiment in a line: NCI-60 one-dose screen, 48 h (100 = growth as untreated, 0 = no growth, -100 = all killed). Conditions: 10 µM unless noted.
Consider `COc1ccc(/C(C)=N/NC(=O)CSc2nc3ccccc3c(=O)n2CCc2ccc(S(N)(=O)=O)cc2)cc1`, for which the growth is 76.7%.

For `COc1ccc(-c2cc(-c3c(C)oc4cc5occc5c(OC)c4c3=O)nc(N)c2C#N)cc1OC`, the growth was 57.9%.

With `COc1ccc(-c2cc(C(=O)N3N=C(c4ccc(N)cc4)CC3c3ccccc3)c3ccccc3n2)cc1` (stereo unspecified), the growth is -28% (active).

For the molecule `Cn1nc(C(C)(C)C)cc1NC(=O)Cc1ccc(/C=C2\C(=O)Nc3ccccc32)cc1`, the growth was 48.2%.

With `COc1ccc(-c2nc3ccccn3c2-c2nc3ccc(Cl)cc3[nH]2)cc1`, the growth was 74.8%.

`CC(=O)c1nc2ccccc2n1CC(=O)c1cccc(Cl)c1`: the growth is -28.9% (active).

As for `C=C[C@]1(C)C=C2CC[C@@H]3C(C)(C)C(=O)CC[C@@]3(C)[C@@H]2CC1`, the growth is 101%.

As to `S=C(S)Oc1cccc2cccnc12`, the growth is 80.7%.

For the molecule `O=C1/C(=C/c2ccccc2F)CNC/C1=C\c1ccccc1F`, the growth is -42.9% (active).

For `COc1ccc(CCc2nc3cc(-c4c(C)noc4C)ccc3n2CCN2CCOCC2)cc1`, the growth was 5.97% (active).

As to `Cc1ccc(S(=O)(=O)Nc2ccccc2)cc1N`, the growth was 96%.

Consider `COc1ccc(S(=O)(=O)NC2c3ccccc3CC2O)cc1OC` (stereo unspecified), for which the growth was 103%.

`Cc1nc([C@H]2CC[C@H]3[C@@H]4CCC5=CC(=O)CC[C@]5(C)[C@H]4CC[C@]23C)cs1`: the growth was 4.93% (active).

With `O=C1Nc2cc(-c3ccc(NC(=O)c4ccccc4)cc3)ccc2/C1=C/c1ccc[nH]1`, the growth was 99.2%.

Consider `CC(=O)O[C@@]12CO[C@@H]1C[C@H](O)[C@@]1(C)C(=O)[C@H](O)C3=C(C)[C@@H](OC(=O)[C@H](O)[C@@H](NC(=O)OC(C)(C)C)c4ccccc4)C[C@@](O)([C@@H](OC(=O)c4ccccc4)C12)C3(C)C` (stereo partly specified), for which the growth is -12.9% (active).

For the molecule `CN1C2CCC1/C(=C\c1ccc(Cl)cc1)C1=C2[C@@H](c2ccc(Cl)cc2)C(C#N)=C(N)O1` (stereo partly specified), the growth is 81.8%.

Consider `CO[C@H]1/C=C/O[C@@]2(C)Oc3c(C)c(O)c4c(O)c(c(/C=N/N5C(C)CN(Cc6ccc(C#N)cc6)CC5C)c(O)c4c3C2=O)NC(=O)/C(C)=C\C=C\[C@H](C)[C@H](O)[C@@H](C)[C@@H](O)[C@@H](C)[C@H](OC(C)=O)[C@@H]1C` (stereo partly specified), for which the growth is -37% (active).

As for `CN1NC(c2ccccc2)NN(C)C1=O`, the growth is 105%.

With `CCOC(=O)c1ccc(N(CCC(=O)O)C(C)=O)cc1`, the growth was 117%.

Consider `COc1ccc(C(=O)c2sc3nc(C)cc(C)c3c2N)cc1OC`, for which the growth was 97.3%.

With `O=C(C[n+]1cccc(Br)c1)c1ccc2c(c1)CCCC2`, the growth was 83.6%.

Turning to `CC(=O)c1ccc2c3c(n(C)c2c1)CCCC3`, the growth is 93.1%.

For `O=[N+]([O-])c1cc(Br)c2cccc3c2c1CC3`, the growth was 94.4%.

Take `C#CCOC(=O)C(N)CSSCC(N)C(=O)O` (stereo unspecified): the growth was 120%.

Take `C=C1CCC2C3(C)COC(C)(C)OC3CCC2(C)C1C/C=C1/C(=O)OCC1Oc1ccccc1OC` (stereo unspecified): the growth was 38.6%.

With `Nc1nccc2c1ccn2-c1ccc(NC(=O)c2ccc(N3CCOCC3)c(C(F)(F)F)c2)cc1`, the growth was -4.36% (active).

As for `O=C(Nc1ccc(Cl)cc1)c1cc(NCc2cc(O)ccc2O)ccc1O`, the growth is 0.347% (active).

Turning to `O=C1NC(=O)C(Cn2cnc3ccccc32)N1` (stereo unspecified), the growth is 95.8%.

Regarding `c1ccc(-c2c(-c3ccccc3)[n+](Cc3ccc4ccccc4c3)cn2Cc2ccc3ccccc3c2)cc1`, the growth was -67.1% (active).

In the case of `COc1cnc2c(c1)C(=O)c1c-2n(CCCN2CCC(O)CC2)c(=O)c2cc(Cl)ccc12`, the growth was -35.9% (active).

On to `COc1cccc(-c2nnc(N)o2)c1`, for which the growth is 74.9%.

As for `c1coc(CNc2ccnc(Nc3ccc(OCCN4CCCCC4)cc3)n2)c1`, the growth was 74.6%.

On to `CCOC(=O)CNS(=O)(=O)CC(=O)c1ccccc1`, for which the growth was 102%.

Regarding `CN1CCN(C(=O)[C@@]2(C)CC[C@]3(C)CC[C@]4(C)C(=CC[C@@H]5[C@@]6(C)CC[C@H](OC(=O)c7cccnc7)C(C)(C)[C@@H]6CC[C@]54C)[C@@H]3C2)CC1`, the growth is -49.1% (active).

As to `O=c1ccc2nc(-c3ccccc3)nn(-c3ccccn3)c-2c1`, the growth is -28.1% (active).

For `CCN(CCCOc1ccc2c(Nc3cc(CC(=O)Nc4cccc(F)c4)[nH]n3)ncnc2c1)CCOP(=O)(O)O`, the growth is 34.9%.
